Reference: the supplement of paper PMC6555819

These sequences were tested on VDR:RXRa (NR concentration 270 nM, RXRa partner concentration 90 nM) (assay: PBM binding z-score (relative to random genomic background probes); higher = stronger binding; sequences stand for … in GC…GCGATTGACAGCGTAGAATGAAGG).
Protocol: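 Protein-binding microarray (Agilent 4x180K custom design, double-stranded 60-nt probes: 5' GC cap, 34-nt variable region, 24-nt constant primer region; full probe sequence given). Purified or IVT nuclear receptor:RXRα heterodimers (3:1 NR:RXRα, mostly 270:90 nM) or homodimers were incubated for 1 h in PBS with 2% milk and no ligand, then detected with Alexa488 antibodies. Fluorescence from o1-orientation probes (~5 replicates averaged) was converted to z-scores against 500 random hg19 background probes. Variable regions are seed direct-repeat (DR0–DR5) sites, all their single-nucleotide variants and half-site ablations.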
With CTCGGAAGGTCGTGCTCAGGTGAGTATACCAAAC the PBM binding z-score was 1.58.
TCATATCGGTAAACAGGTGAAAGTCCGTAAGTTA showed a PBM binding z-score of 0.935.
Work on AATACAGGGTCATCGTGGGCCAGAGTACGCACAG yielded a PBM binding z-score of 5.18.
Sequence ATCTCTAGGAAAGACTCAGTTCAGTGAAGAACGC has a PBM binding z-score of 0.436.
Sequence AGTCAAAGTTCATCTAGGTAACGTCAGATATGCT has a PBM binding z-score of 5.17.
CGTCAAAGTTCAACTAAGGTAAAGTAAAGCACGC was tested, and the PBM binding z-score was 4.64.
For TCTTGTAGATCAAGCAGGTTAAGAGAGCCTGAGT, the PBM binding z-score was 0.331.
Work on GCAGACAGGTGAAACGGAGGTAACTCAGGGTGGC yielded a PBM binding z-score of -0.2.
ACTTACGGGTCAACGAGGTTATATCACGCGTATA showed a PBM binding z-score of 7.44.
With CATACAGGGTCAGCTAGGCCAGAGTAGGGACGGC the PBM binding z-score was 3.8.
With TCGCCTAGGTCATTGGGCCAGTATAGTACGCATC the PBM binding z-score was 2.23.
TCCTATAGGTAAAAGGTGAAAGTCGGTGTGGTAA gave a PBM binding z-score of 1.17.
CGAACTAGGTCATTGACAGGACATTGAATAGTAA showed a PBM binding z-score of 3.1.
Work on GGAACGAGGGCAAGTTGATAACAGAGTTTGATGG yielded a PBM binding z-score of 0.906.
Work on TCGATTAGGTTAGGGGCATTCAGAATGGCGTCGA yielded a PBM binding z-score of 0.781.
Sequence CCTAGCAGGCCAATCTGGGCCACTCAAGGCTTGA has a PBM binding z-score of -0.783.
Work on TCTTTTAGTTGAAGGGCAACCGACGAGTCCGTTT yielded a PBM binding z-score of 0.995.
For CGAACTAGGTCATTGACCGGACAGTGAATAGTAA, the PBM binding z-score was 1.96.
GCGACTGGGGCATCAACAGGTTACCATAACTTAA gave a PBM binding z-score of 0.0297.
CTCGAAGGGTCGGTTGAGGTGAGTATACGGATAA showed a PBM binding z-score of 1.25.
With TAGCCTAGGTCATGCCGGCCAGTATAGTGTCGGC the PBM binding z-score was 1.95.
In the case of CCAGACAGATGAAAGGTAACTCAGTCTGGTACGC, the PBM binding z-score is reported as 0.208.
Work on TCAGACAGGGGAAGGTAACTCAGGTACGCAGTCG yielded a PBM binding z-score of 0.795.
With AGAATGAGGTTATTAAGATCATGGAATTGCGGTC the PBM binding z-score was 3.3.
With TTAATGAGGTTAAAGATCAGGGAACGTGGCGTCG the PBM binding z-score was 2.4.
In the case of ATGTGTAGGTTAAGGGTCATTCAGGTTGGTTCGC, the PBM binding z-score is reported as 5.79.
With CCAGACAGGTGAGAAGGTACCTCAGCCTCGATTA the PBM binding z-score was -0.437.
With CCGAGTAGGTTATGGGGCATTCAGGCAACGGTGA the PBM binding z-score was -0.0737.
For ACTATTAGTTGACTAAGGGCAACCGATACGACGC, the PBM binding z-score was 1.29.
For TCAGACAGGTGAAGGTAATTCAGGTACGCAGTCG, the PBM binding z-score was 1.1.
ACAGACAGGTGAGTGAAGGTTACTCAGCTGGACG showed a PBM binding z-score of 0.088.
CCAGACAGGGGAGAAGGTAACTCAGCCTCGATTA was tested, and the PBM binding z-score was -0.544.
Sequence GCTAGATGGTCAGTAAAAGGTCACACACCGGTCG has a PBM binding z-score of 3.91.
CGTCCAAAGTCATAGGAGGTCAGTGAAGACAGAT showed a PBM binding z-score of 3.12.
Sequence TCATATAGGTAAAAGGTGTAAGTCGGTGTGGTAA has a PBM binding z-score of 0.727.
With TCTATTAGTTGAAGGGCAAGCGACGAGTCCGTTT the PBM binding z-score was 0.979.
CCTAGTTGATCAGGAGGTCACACACCGGATATGA gave a PBM binding z-score of 4.08.
Sequence TCTCAGAGGACACGAAGGTCAGAGCTTTCCAGAG has a PBM binding z-score of 2.75.
AGTCAAAGTTCACTAGGTAACTTAAGATTCAGCT was tested, and the PBM binding z-score was 3.88.
ATCTCTAGGTAAAAGATCAGTGAATCCCGAGGAT was tested, and the PBM binding z-score was -0.291.
